# Results as given in ChEMBL document CHEMBL3433997, “St. Jude Leishmania screening dataset” (2016).
# Molecular target: Hexose transporter 1 (Plasmodium falciparum) (UniProt O97467)
# Assay: ST_JUDE_LEISH: Cytotoxicity at 2uM final concentration against transgenic Leishmania Mexicana promastigotes LmPfHT that are glucose transport deficient and complemented with the Plasmodium falciparum hexose transporter. Activity is measured by DNA content using SYBR green in vitro
# Type: functional
row,Structure (SMILES),inhibition [%]
1,Cc1nc(N)nc(N)c1OCCCCCCOc1ccccc1,4.83
2,FC(F)(F)c1ccc2[nH]c(-c3ccc(-c4ccc(CNCCc5ccncc5)cc4)cc3)nc2c1,-3.26
3,COc1ccc(-c2ccc(CNCc3ccccc3)cc2)cc1S(=O)(=O)NCCN1CCCC1,1.92
4,COc1ccc2ccccc2c1C=NN=c1cc(C)[nH]c2c(C)cccc12,1.8
5,CC(CN1CCN(C)CC1)C(=O)Nc1cccc(-c2ccc(-c3nc4ccccc4[nH]3)s2)c1 (stereo not given),-1.46
6,Oc1cccc2ccc(Nc3ccccn3)nc12,2.29
7,CN(C)Cc1ccc2cc(NC(=O)c3ccc(-c4ccc(Cl)cc4)cc3)ccc2c1,3.04
8,COc1ccc2nc3cc(Cl)ccc3c(NCCO)c2c1,-1.06
9,CCCCCCNc1cc(C)nc(NC(=N)Nc2cccc(C(F)(F)F)c2)n1,3.48
10,COc1ccc(-c2cc(NCc3ccc(-n4ccnc4)cc3)nc(Nc3ccccc3)n2)cc1,0.85
11,O=C1c2ccc([N+](=O)[O-])cc2C(=O)N1c1ccc2[nH]ncc2c1,1.54
12,O=C(C=Cc1ccc(Cl)c(Cl)c1)NCCCCCN1CCC(CCNC(=O)c2cccc3ccccc23)CC1,2.98
13,C=CC(C)C1OC(=O)c2cc(OC)cc(OC)c21 (stereo not given),89
14,OC(c1ccccc1)C1CN(Cc2ccccc2)CCC1(O)c1ccccc1 (stereo not given),7.93
15,CC(C)(Oc1ccc(Cl)cc1)C(=O)NCCC1CCN(CCCCCNC(=O)/C=C/c2ccc(Cl)c(Cl)c2)CC1,7.08
16,COc1ccc(S(=O)(=O)Nc2cc(Br)cc3c2OCCC3)cc1N1CCN(C(=O)C(Cl)(Cl)Cl)CC1,-1.14
17,CC[C@H](NC(=O)c1c(N)c(-c2sccc2Cl)nc2ccccc12)c1ccccc1,0.64
18,Cc1nnsc1C(=O)Nc1ccc(-c2cccc(-c3nc4cc(F)ccc4[nH]3)c2)cc1,1.3
19,COc1ccccc1N1CCN(Cc2cc(C(C)C)c(C)cc2O)CC1,6.3
20,Cc1cc(Cl)c(Cl)cc1NC(=O)Nc1cccc(C(F)(F)F)c1,-0.59

row,Structure (SMILES),inhibition [%]
1,Cc1cc(N2CCCN(C)CC2)nc(Nc2ccc(Cl)cc2)n1,1.73
2,CCC(ON1C(N)=NC(N)=NC1(C)C)c1ccc(Cl)cc1 (stereo not given),8.81
3,COc1c(C2=CCN(CCCCNC(=O)c3ccc(-c4ccc(C#N)cc4)cc3)CC2)c(C)cc2c1C(C)(C)CCC2(C)C,2.18
4,CCN(CC)CCN(Cc1ccc(-c2ccc(C(F)(F)F)cc2)cc1)C(=O)Cn1c(CCc2cccc(F)c2F)nc(=O)c2sccc21,1.36
5,COc1ccccc1C(=O)Nc1ccc(Nc2nc(C)cc(N(C)C)n2)cc1,18.3
6,CCN(CC)CCn1c2ccccc2c2ccc(C(=O)Nc3ccc4sc(C)nc4c3)cc21,11.9
7,COCCNCc1cccc(-c2ccc3c(Nc4cc(O)c(Cl)cc4F)ccnc3c2)c1,3.2
8,CCC[C@@H]([C@@H](CC(C)C)C(=O)N[C@@H](CCC/N=C(/N)NS(C)(=O)=O)C(=O)Nc1nccs1)N(O)C=O,9.74
9,CCOC(=O)C1=C(C)NC(Cn2ccnc2)=C(C(=O)OCC)C1c1ccc(C(C)(C)C)cc1 (stereo not given),2.73
10,CNCCNCc1ccc(-c2cccc(-c3nc4cc(F)ccc4[nH]3)c2)cc1,3.78
11,c1ccc(COc2ccc(Cn3ccc(-c4ccc(-n5ccnc5)cc4)n3)cc2)cc1.c1ccc(COc2ccc(Cn3nccc3-c3ccc(-n4ccnc4)cc3)cc2)cc1,1.54
12,COc1ccc2nccc(NCC3(O)CCN(CCc4ccc5c(c4)OCCO5)CC3)c2n1,4.58
13,COc1cc(-c2cc(-c3ccc(S(C)(=O)=O)cc3)cnc2N)ccc1O,6.34
14,Cc1cc(C(=O)Nc2ccc(-c3ccccc3)cc2)no1,0.53
15,Cc1ccc(Nc2nc(C)cc(N3CCN(c4ccccc4)CC3)n2)cc1,5.92
16,CCc1ccc(-n2c(NC(=O)c3ccccc3)nc3ccc(S(=O)(=O)NC(C)C(C)C)cc32)cc1 (stereo not given),-1.8
17,COc1ccc2nccc(N/N=C/c3ccc([N+](=O)[O-])cc3)c2c1,-1.77
18,CN(C)Cc1ccc(-c2cccc(Nc3nccc(NCC(O)c4ccccc4)n3)c2)cc1 (stereo not given),1.38
19,C[C@H]1CN(Cc2cccc(-c3cc(CNC(=O)c4cccc(C(=O)c5ccc(Cl)c(Cl)c5)c4)ccc3F)c2)CCN1,2.34
20,O=C(Nc1cccc(C2=NCCN2)c1)Nc1cccc(C2=NCCN2)c1,5.37

# Molecular target: Glucose transporter (Leishmania mexicana) (UniProt O61059)
# Assay: ST_JUDE_LEISH: Cytotoxicity at 2uM final concentration against transgenic Leishmania Mexicana promastigotes LmGT2 that are glucose transport deficient and complemented with the L. Mexicana glucose transporter 2. Activity is measured by DNA content using SYBR green in vitro
# Type: functional
row,Structure (SMILES),inhibition [%]
1,Cc1nc(N)nc(N)c1OCCCCCCOc1ccccc1,-0.89
2,FC(F)(F)c1ccc2[nH]c(-c3ccc(-c4ccc(CNCCc5ccncc5)cc4)cc3)nc2c1,0.57
3,COc1ccc(-c2ccc(CNCc3ccccc3)cc2)cc1S(=O)(=O)NCCN1CCCC1,-1.36
4,COc1ccc2ccccc2c1C=NN=c1cc(C)[nH]c2c(C)cccc12,3.6
5,CC(CN1CCN(C)CC1)C(=O)Nc1cccc(-c2ccc(-c3nc4ccccc4[nH]3)s2)c1 (stereo not given),-3.97
6,Oc1cccc2ccc(Nc3ccccn3)nc12,-0.77
7,CN(C)Cc1ccc2cc(NC(=O)c3ccc(-c4ccc(Cl)cc4)cc3)ccc2c1,2.55
8,COc1ccc2nc3cc(Cl)ccc3c(NCCO)c2c1,2.4
9,CCCCCCNc1cc(C)nc(NC(=N)Nc2cccc(C(F)(F)F)c2)n1,4.89
10,COc1ccc(-c2cc(NCc3ccc(-n4ccnc4)cc3)nc(Nc3ccccc3)n2)cc1,1.83
11,O=C1c2ccc([N+](=O)[O-])cc2C(=O)N1c1ccc2[nH]ncc2c1,0.95
12,O=C(C=Cc1ccc(Cl)c(Cl)c1)NCCCCCN1CCC(CCNC(=O)c2cccc3ccccc23)CC1,2.03
13,C=CC(C)C1OC(=O)c2cc(OC)cc(OC)c21 (stereo not given),86.8
14,OC(c1ccccc1)C1CN(Cc2ccccc2)CCC1(O)c1ccccc1 (stereo not given),7
15,CC(C)(Oc1ccc(Cl)cc1)C(=O)NCCC1CCN(CCCCCNC(=O)/C=C/c2ccc(Cl)c(Cl)c2)CC1,2.35
16,COc1ccc(S(=O)(=O)Nc2cc(Br)cc3c2OCCC3)cc1N1CCN(C(=O)C(Cl)(Cl)Cl)CC1,-0.3
17,CC[C@H](NC(=O)c1c(N)c(-c2sccc2Cl)nc2ccccc12)c1ccccc1,1.74
18,Cc1nnsc1C(=O)Nc1ccc(-c2cccc(-c3nc4cc(F)ccc4[nH]3)c2)cc1,-2.69
19,COc1ccccc1N1CCN(Cc2cc(C(C)C)c(C)cc2O)CC1,0.93
20,Cc1cc(Cl)c(Cl)cc1NC(=O)Nc1cccc(C(F)(F)F)c1,-0.28

row,Structure (SMILES),inhibition [%]
1,Cc1cc(N2CCCN(C)CC2)nc(Nc2ccc(Cl)cc2)n1,2.54
2,CCC(ON1C(N)=NC(N)=NC1(C)C)c1ccc(Cl)cc1 (stereo not given),10.4
3,COc1c(C2=CCN(CCCCNC(=O)c3ccc(-c4ccc(C#N)cc4)cc3)CC2)c(C)cc2c1C(C)(C)CCC2(C)C,0.96
4,CCN(CC)CCN(Cc1ccc(-c2ccc(C(F)(F)F)cc2)cc1)C(=O)Cn1c(CCc2cccc(F)c2F)nc(=O)c2sccc21,-0.22
5,COc1ccccc1C(=O)Nc1ccc(Nc2nc(C)cc(N(C)C)n2)cc1,5.83
6,CCN(CC)CCn1c2ccccc2c2ccc(C(=O)Nc3ccc4sc(C)nc4c3)cc21,8.05
7,COCCNCc1cccc(-c2ccc3c(Nc4cc(O)c(Cl)cc4F)ccnc3c2)c1,2.93
8,CCC[C@@H]([C@@H](CC(C)C)C(=O)N[C@@H](CCC/N=C(/N)NS(C)(=O)=O)C(=O)Nc1nccs1)N(O)C=O,6.5
9,CCOC(=O)C1=C(C)NC(Cn2ccnc2)=C(C(=O)OCC)C1c1ccc(C(C)(C)C)cc1 (stereo not given),2.07
10,CNCCNCc1ccc(-c2cccc(-c3nc4cc(F)ccc4[nH]3)c2)cc1,3.03
11,c1ccc(COc2ccc(Cn3ccc(-c4ccc(-n5ccnc5)cc4)n3)cc2)cc1.c1ccc(COc2ccc(Cn3nccc3-c3ccc(-n4ccnc4)cc3)cc2)cc1,1.48
12,COc1ccc2nccc(NCC3(O)CCN(CCc4ccc5c(c4)OCCO5)CC3)c2n1,0.15
13,COc1cc(-c2cc(-c3ccc(S(C)(=O)=O)cc3)cnc2N)ccc1O,9.19
14,Cc1cc(C(=O)Nc2ccc(-c3ccccc3)cc2)no1,0.52
15,Cc1ccc(Nc2nc(C)cc(N3CCN(c4ccccc4)CC3)n2)cc1,2.13
16,CCc1ccc(-n2c(NC(=O)c3ccccc3)nc3ccc(S(=O)(=O)NC(C)C(C)C)cc32)cc1 (stereo not given),-1.72
17,COc1ccc2nccc(N/N=C/c3ccc([N+](=O)[O-])cc3)c2c1,3.94
18,CN(C)Cc1ccc(-c2cccc(Nc3nccc(NCC(O)c4ccccc4)n3)c2)cc1 (stereo not given),0.25
19,C[C@H]1CN(Cc2cccc(-c3cc(CNC(=O)c4cccc(C(=O)c5ccc(Cl)c(Cl)c5)c4)ccc3F)c2)CCN1,1.43
20,O=C(Nc1cccc(C2=NCCN2)c1)Nc1cccc(C2=NCCN2)c1,1.1
